# Screening results from PubChem.
# ELG1 DNA repair – qHTS screen for small molecules that inhibit ELG1-dependent DNA repair in human embryonic kidney (HEK293T) cells expressing luciferase-tagged ELG1; hit rate 2.3% among 330,000; AID 504467, 2011; HEK293T ELG1-luciferase reporter, luminescence, 16 h; DNA damage induced by 5-fluorouridine; Potency, µM (doses to about 46.1 µM), for the others: top-dose activity change, negative = inhibition, actives largely listed as inhibitors; also: % is scaled to controls: 0 for no effect and ±100 for the full control effect; nearly all actives have a fitted effect of over 55% in size
#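 5-Fluorouridine DNA damage + compound/DMSO, 2,000 cells/well, 16 h, 37 °C/5% CO2. ONE-Glo, 30 min RT, luminescence. Readout = decrease in reporter signal.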
# NPC1 promoter act – qHTS Assay for NPC1 Promoter Activators | hit rate 2.4% among 320,000 | Potency, µM (doses to about 9.22 µM), inactives show at the highest dose activation, usual class: activators | Huh7 NPC1 promoter luciferase reporter, 24 h | AID 485313, 2010; also: % of control where 0% means no effect; nearly all actives have a fitted effect of over 60% in size
#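 NPC1 promoter–luciferase Huh7 cells; 24 h compound; luminescence.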
# FLuc modulator – qHTS profiling assay for firefly luciferase inhibitor/activator using purifed enzyme and Km concentrations of substrates (counterscreen for miR-21 project) | hit rate 6.9% among 360,000 | AID 588342, 2011 | purified FLuc, Km substrates, luminescence inhibition | Luciferin 4-monooxygenase (Photinus pyralis), P08659 | Potency, µM (doses to about 57.5 µM), without a hit: top-dose activity change, negative = inhibition, hits mostly inhibitors;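 also: plate controls were vehicle for no effect and reference inhibitor for full effect; nearly all actives have a fitted effect of over 55% in size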
# Target sequence (P08659 whole entry, looked up): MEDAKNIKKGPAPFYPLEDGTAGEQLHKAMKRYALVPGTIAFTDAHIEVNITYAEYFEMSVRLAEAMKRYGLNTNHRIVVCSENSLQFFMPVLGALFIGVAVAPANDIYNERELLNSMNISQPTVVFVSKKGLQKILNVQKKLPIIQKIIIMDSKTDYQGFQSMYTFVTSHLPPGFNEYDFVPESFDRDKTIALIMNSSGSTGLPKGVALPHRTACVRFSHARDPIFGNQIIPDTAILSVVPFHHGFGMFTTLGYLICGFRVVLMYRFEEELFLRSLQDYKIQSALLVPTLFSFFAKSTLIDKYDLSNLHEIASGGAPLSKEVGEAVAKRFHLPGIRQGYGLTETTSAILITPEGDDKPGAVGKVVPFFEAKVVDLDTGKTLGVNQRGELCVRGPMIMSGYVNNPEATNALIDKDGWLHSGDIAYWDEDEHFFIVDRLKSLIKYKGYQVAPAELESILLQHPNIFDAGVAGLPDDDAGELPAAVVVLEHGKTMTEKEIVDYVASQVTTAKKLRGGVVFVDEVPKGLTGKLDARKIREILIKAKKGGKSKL
#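 Biochemical qHTS of compounds, final roughly 60 µM downward over six points, against 10 nM purified firefly luciferase using Km concentrations of substrates (10 uM D-luciferin, 10 uM ATP) in Tris acetate pH 7.5 buffer; luminescence output.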
# ELG1 genotox – qHTS screen for small molecules that induce genotoxicity in human embryonic kidney (HEK293T) cells expressing luciferase-tagged ELG1 | HEK293T ELG1-luciferase reporter, luminescence, 16 h | Potency, µM (series often up to 46 µM), for inactives: at the highest dose activity change, positive = activation, actives largely listed as activators | hit rate 1.3% among 330,000 | AID 504466, 2011; also: % of control where 0% means no effect; nearly all actives have a fitted effect of over 60% in size
#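 HEK293T cells expressing luciferase-tagged ELG1 were treated with compound or DMSO for 16 hr at 37°C. Luciferase activity was then read after 30 min with ONE-Glo at room temperature; rising signal flags genetic stress.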
# Rab9 prom act – qHTS Assay for Rab9 Promoter Activators; hit rate 2.8% among 320,000; Potency, µM (doses to about 9.22 µM), inactives show at the top dose activation, negative = inhibition, usual class: activators; Huh7 Rab9 promoter-luciferase reporter, luminescence, 24 h; also: % of control where 0% means no effect; nearly all actives have a fitted effect of over 60% in size
#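 Rab9 promoter-driven luciferase in stably transfected Huh7 cells; 1500 cells/well rested 2 h, exposed to compound in DMSO for 24 h at 37 °C, 5% CO2. Luminescence read 10 min after adding luciferase reagent at ambient temperature.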
# SMN2 splice up – qHTS Assay for Enhancers of SMN2 Splice Variant Expression; HEK293 SMN2-luciferase splicing reporter, luminescence, 30-36 h; Potency, µM (top dose mostly 46.1 µM), for the others: at the top dose activity change, positive = activation, usual class: activators; hit rate 2.8% among 210,000; AID 1458, 2008; also: % of control where 0% means no effect; nearly all actives have a fitted effect of over 55% in size
#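 HEK293 cells carry an SMN2 minigene-luciferase reporter in which exon 7 inclusion puts luciferase in frame. Cells were seeded at 2000 cells/well, attached for 10-12 hours, then exposed to compounds for 30-36 hours at 37C before ONE-Glo luminescence.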
# * = called active by the depositor; ? = inconclusive; / = no result shown; [ ] = remark or other dose. Shown are actives, neighbours in structure and some others; about 9.4% of the full set was active somewhere. Calls follow the shape of the dose curve; as a rule, active = well fitted curve in the direction sought with a large enough effect; inconclusive = small, poorly fitted or top-dose-only effect, or another doubt; inactive = no such curve, though single readings can be large; an effect the other way counts as inactive or inconclusive. Potency is read from the fitted curve at half-maximal effect.
SMILES,ELG1 DNA repair,NPC1 promoter act,FLuc modulator,ELG1 genotox,Rab9 prom act,SMN2 splice up
Cc1ccc(C(=O)OCCc2c(C)[nH]n(-c3ccccc3)c2=O)cc1,8.7%,-4.0%,13.5µM*,-0.1%,1.9%,-21.7%
Cc1ccc(-c2cc(C(=O)N/N=C/c3c(C)nn(-c4ccccc4)c3C)n[nH]2)s1,?,-12.3%,10.7µM*,-5.1%,-15.2%,-71.2%
COc1cccc(/C=N/NC(=O)NC2CCCCC2)c1O,?,?,16.9µM*,?,?,/
OCCN(CCO)c1nc(-c2ccccc2)nc2c1oc1ccccc12,23.1µM*,-7.4%,-0.1%,-8.3%,-3.4%,/
Cc1ccc(C(=O)Nc2cccc(NC(=O)CN3CCCCC3)c2)cc1,24.2%,12.0%,19µM*,1.0%,9.4%,/
CC(=O)Nc1c(C)nn(-c2ccccc2)c1N1CCC(C(=O)Nc2cccc(C(F)(F)F)c2)CC1,/,/,0.4%,/,/,/
C/C=C/C1=Cc2ccccc2C(CC(=O)OC)N1C(=O)OC (centres undefined),/,/,/,/,/,-10.1%[9.22 µM]
C=CC[C@@H]1C=C[C@H](O/N=C/c2ccc(C(=O)N3[C@H](c4ccc(C)cc4)[C@@H](C)CC[C@H]3C(=O)OC)cc2)[C@@H](CO)O1,18.4µM*,-3.3%,7.8%,-3.6%,-2.9%,-8.7%
CC1=CC(C)C2(COC(c3ccc[n+](C)c3)OC2)C(C)C1 (centres undefined),6.51µM*,-3.0%,0.5%,-6.7%,-20.6%,/
CC(=O)NCCC(=O)Nc1nc(-c2ccc3ccccc3c2)cs1,?,-1.0%,?,?,5.8%,/
COc1cc(/C=N/Nc2nc3ccccc3[nH]c2=O)ccc1O,6.5%,9.0%,15.1µM*,-3.3%,1.9%,?
Cc1cc(=O)oc2c(OS(C)(=O)=O)c(OS(C)(=O)=O)ccc12,/,/,/,/,/,-6.7%[9.22 µM]
Cc1nc(N)sc1-c1csc(Nc2ccccc2)n1,?,?,10.7µM*,15.6%,2.82µM*,11.2µM*
S=c1[nH]c(-c2ccccc2)cn1/N=C/c1cccs1,?,1.41µM*,-14.7%,-0.6%,?,/
Cc1ccc(-c2cc(C(=O)N3CCCc4ccccc43)no2)cc1,?,?,4.26µM*,?,3.16µM*,?
Cc1ccc(/C(O)=C/c2nc3ccccc3oc2=O)cc1,2.0%,-2.8%,3.01µM*,-5.8%,-0.7%,/
COc1ccc(OC)c(CNC(=O)c2cc3cc4ccc(OC)cc4nc3o2)c1,/,/,7.0%,/,/,-13.1%
Cc1cc(/C=C2/C(=N)N3C(=NC2=O)SN=C3S(C)(=O)=O)c(C)n1-c1ccc(F)cc1,?,29.5%,1.51µM*,?,13.8%,?
COCCNC(=O)/C(C#N)=C/c1cccs1,?,10.9%,-10.5%,11.8%,16.9%,/
Cc1ccc(C)[n+](CC(=O)c2ccc(-c3ccccc3)cc2)c1,7.3µM*,0.0%,-12.1%,-7.6%,-14.7%,-28.8%
C=NCc1cc2c(OC[C@@H](O)CNC(C)(C)C)cccc2[nH]1,/,/,/,/,/,-7.1%
CCN(CC)C(=O)c1sc2c(c1C)c(=O)n(-c1ccccc1)c(=O)n2CC(=O)N(CC)c1cccc(C)c1,/,/,2.7%,/,/,/
Clc1ccccc1OCc1nc(-c2ccccn2)no1,?,0.447µM*,1.9µM*,4.61µM*,0.316µM*,4.47µM*
CC(C)c1ccc(O)c(NC(=S)NC(=O)c2ccc3c(c2)OCO3)c1,?,2.24µM*,6.75µM*,21.9%,?,/
COc1cccc(Cn2c(=O)n(-c3ccc(C)c(F)c3)c(=O)c3sc4ccccc4c32)c1,/,/,0.2%,/,/,6.4%
SMILES,ELG1 DNA repair,NPC1 promoter act,FLuc modulator,ELG1 genotox,Rab9 prom act,SMN2 splice up
Cc1csc(Nc2ccc(C(=O)O)cc2)n1,?,20.1%,?,5.6%,15.9%,/
COc1ccc(NC(=O)c2cccc3c2C(=O)c2ccc(-c4ccc(F)cc4OCc4ccccc4)cc2S3(=O)=O)cc1,4.8%,/,/,14.5%,/,/
Clc1ccccc1OCc1nnc2n1CCCCC2,?,0.0%,2.7%,3.4%,1.8%,/
O=C(Cc1ccccc1)Nc1nc(=O)c2ccccc2s1,?,-1.7%,4.8%,3.9%,/,1.2%
O=C(CCn1c(=O)c2cccn2c2cccnc21)NCc1ccc(Cl)cc1,/,/,-1.5%,/,/,/
O=C(CSc1ncnc2sc3c(c12)CCCC3)c1ccccc1,?,-0.6%,-11.0%,5.4%,-6.0%,-56.8%
COCCCNC(=O)CN1C(=O)c2cccnc2Sc2ccccc21,/,/,1.7%,/,/,/
C=CCn1c(SCc2nc3c(c(=O)[nH]c(=O)n3CCCC)n2CCC)nnc1-c1ccccc1,18.4µM*,-0.1%,-0.1%,-6.8%,0.1%,-17.3%
CC(C)CN1CCC2(CC1)CCN(C(=O)c1cccc(F)c1)CC2,/,/,/,/,/,-4.8%
COC(=O)CCN1CCc2cc(N=Nc3ccc([N+](=O)[O-])cc3)ccc21,?,1.12µM*,0.675µM*,?,1.12µM*,/
COC(=O)c1sccc1NC(=O)Nc1cccc(F)c1,16.7%,-2.7%,12µM*,-1.9%,-1.4%,10.8%
COc1ccc(C(=O)Nc2ccc(C)c(S(=O)(=O)N3CCCCCC3)c2)cc1,?,-17.5%,?,-15.8%,-2.3%,/
Nc1c(C(=O)NCc2ccc3c(c2)OCO3)nnn1-c1ccc(OC(F)(F)F)cc1,-5.2%,6.6%,-3.0%,0.8%,10.9%,-43.6%
O=C(COC(=O)c1ccccc1)NC1CCCC1,21.6%,-3.2%,16.9µM*,9.1%,-8.0%[1.84 µM],/
CCOc1cc(/C=N/O)ccc1OCc1ccc(C)cc1,?,0.3%,?,?,18.3%,24.6%
